Screening data from PubChem BioAssay.
Compounds with a hit are over-represented: about 2.3% of the library has one in this group of screens.
M1 ag parental = counter-screen for M1 agonists: effect in parental CHO-K1 cells. Fluo-8 calcium fluorescence; scaled to maximal ATP response, vehicle zero. activation, % at 3 µM. 0.48% of 360,000 active. AID 602248, 2012; in the data active means activation above about 15%;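 further: untransfected CHO-K1 host cells lacking M1 receptor as counterscreen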
M1 PAM parental = nonselective calcium activators in parental CHO-K1 cells, primary screen, counter-screen for M1 PAM project, cell-based, Fluo-8 calcium fluorescence, full deck, 1536-well; ATP EC20; 0% at ATP EC20, 100% at ATP max; activation, % at 3 µM; 0.02% of 360,000 active;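 active means activation above the run cutoff, the mean activation of all test compounds plus 3 SD, cut at about 40% in these data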;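 further: peak over basal fluorescence ratio in a 140 s read after ATP addition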
M1 PAM = human M1 muscarinic receptor positive allosteric modulators, primary screen, CHO-K1 cells, Fluo-8 calcium fluorescence, 1536-well. Muscarinic acetylcholine receptor M1 (Homo sapiens), P11229. CHO-K1 hM1, ACh EC20; 0% = ACh EC20, 100% = maximal ACh. activation, % at 3 µM. 0.088% of 360,000 active. AID 588819, 2011; in the data active means activation above about 19%, passing the limit was not always enough
Target sequence (P11229 whole entry, looked up): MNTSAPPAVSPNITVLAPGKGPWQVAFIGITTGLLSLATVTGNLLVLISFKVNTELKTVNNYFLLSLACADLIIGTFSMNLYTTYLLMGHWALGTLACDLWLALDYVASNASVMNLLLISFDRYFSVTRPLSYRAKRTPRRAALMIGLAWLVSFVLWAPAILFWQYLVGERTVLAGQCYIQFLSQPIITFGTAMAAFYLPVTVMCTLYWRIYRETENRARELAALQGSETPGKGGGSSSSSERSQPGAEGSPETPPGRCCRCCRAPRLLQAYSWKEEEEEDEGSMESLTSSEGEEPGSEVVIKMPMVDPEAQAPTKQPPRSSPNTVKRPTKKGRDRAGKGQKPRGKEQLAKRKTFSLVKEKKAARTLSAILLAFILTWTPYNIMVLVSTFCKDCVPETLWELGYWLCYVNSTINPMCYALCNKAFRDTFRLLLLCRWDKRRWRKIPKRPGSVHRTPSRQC
CHO-K1 Ca antag = nonselective inhibitor or artifact in parental CHO-K1 cells; AID 602250; ATP-induced calcium, Fluo-8 fluorescence; inhibition, % at 3 µM; 0.6% of 360,000 active;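 active means inhibition above a per-plate cutoff, the plate's mean sample inhibition plus 3 SD, cut at about 24% in these data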;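 further: 0% = DMSO plus EC80 ATP and 100% = DMSO alone without ATP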
M1 antag = human M1 muscarinic receptor antagonists, primary screen, CHO-K1 cells, Fluo-8 calcium fluorescence, 1536-well | Muscarinic acetylcholine receptor M1 (Homo sapiens), P11229 | CHO-K1 hM1, ACh EC80 antagonist | inhibition, % at 3 µM | 1.3% of 360,000 active;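 active means percent inhibition above its own plate's cutoff, namely the mean of that plate's compound wells plus 3 SD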;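 further: peak over basal fluorescence ratio during 140 s after agonist addition; 0% = ACh EC80 plus DMSO and 100% = DMSO alone without agonist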
M1 ag = human M1 muscarinic receptor agonists, primary screen, Fluo-8 calcium fluorescence, CHO-K1 cells, HTS; Muscarinic acetylcholine receptor M1 (Homo sapiens), P11229; CHO-K1 hM1, agonist mode; 0% DMSO, 100% acetylcholine EC100; activation, % at 3 µM; 0.33% of 360,000 active;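 active means activation above the run's mean compound activation plus 3 SD, cut at about 16% in these data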;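 further: peak over basal fluorescence ratio within a 140 s kinetic read after compound addition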
Starred values were filed as active, the others as inactive; . = no result shown.

SMILES | M1 ag parental | M1 PAM parental | M1 PAM | CHO-K1 Ca antag | M1 antag | M1 ag
CCn1c(-c2ccc(-c3ccccc3)cc2)c[nH]c1=S | 0 | -6 | -20 | 13 | 48* | -6
Nc1cccc(N2C(=O)c3cccc4c(N)ccc(c34)C2=O)c1 | 15* | -3 | -14 | -8 | 14 | 45*
COCCn1c(SCC(=O)NNC(=O)Cc2ccccc2)nc2ccccc2c1=O | 0 | -7 | 9 | 25* | -6 | -3
Cc1ccc(-c2nn(-c3ccc(F)cc3)cc2C(=O)NCCCN2CCCC2=O)cc1 | 1 | 2 | 2 | 1 | -1 | -7
Cc1ccc(NC(=O)CCCc2ccccc2)c([N+](=O)[O-])c1 | 1 | 22 | 10 | -6 | -12 | -4
CCN=C1SC(C(=O)Nc2ccc(OCC)cc2)CC(=O)N1CC (stereo unspecified) | 6 | 8 | -13 | 4 | 17 | 2
Cc1ccsc1C1C2=C(CCCC2=O)Nc2ncnn21 (stereo unspecified) | 0 | -4 | -10 | 31* | 9 | -1
CCOC(=O)C1CCN(C(=O)c2cccc(C(=O)N3CCC(C(=O)OCC)CC3)c2)CC1 | 1 | 14 | -1 | -19 | 1 | 4
CC(O)(C#CCN1CCCCCC1)c1ccccc1 (stereo unspecified) | 4 | 16 | -30 | -5 | 41* | -9
O=C(Nc1ccn(CCCN2CCN(Cc3ccc(F)cc3)CC2)c(=O)n1)OCc1ccccc1 | 1 | 5 | -26 | 3 | 39* | -10
COC(=O)[C@]12CCCCC=C1N(Cc1ccccc1)C(=O)[C@H](CC(=O)N1CCCCC1)C2 | 6 | 14 | . | -3 | . | .
Cc1sc2ncnc(N3CCN(S(=O)(=O)c4ccc(F)cc4)CC3)c2c1C | 14 | -15 | -17 | 14 | 29* | -6
CCOc1cc(/C=N/NC(=O)C(=O)N2CCCC2)ccc1O | 1 | 9 | 9 | 3 | -3 | 0
COC(=O)C(CC(=O)c1ccc(Cl)cc1)c1ccc(C)cc1 (stereo unspecified) | -1 | -4 | 33* | -2 | 5 | -5
CC(=O)N(Cc1ccc2c(c1)OCO2)C1CC(=O)N(CCc2ccccc2)C1=O (stereo unspecified) | 0 | 0 | 0 | -2 | 4 | -3
O=C(c1ccc([N+](=O)[O-])cc1)N1CCN(c2ncc(Br)cn2)CC1 | 3 | 2 | 11 | -5 | -7 | -6
C[C@H](NC(=O)c1ccc2ccccc2c1)C(=O)N1CCC2(CC1)NCCc1[nH]cnc12 | 2 | 11 | -5 | -10 | 9 | -5
CCOC(=O)C1CCN(C(=O)c2cccnc2)CC1 | 0 | -1 | 27* | 6 | 12 | -3
COc1ccc(N2C(=O)CCC(C(=O)NCCN3CCOCC3)C2c2ccc(OC)c(OC)c2)cc1 (stereo unspecified) | 0 | -6 | -4 | 3 | 22* | -2
CC(Oc1ccccc1)C(=O)Nc1ccc(NC(=O)c2ccccc2)cc1 (stereo unspecified) | 0 | -13 | 0 | 17 | 15 | -1
Cc1cc2cc(CNC(=O)c3ccc(S(=O)(=O)N4CCOCC4)cc3)ccc2n1C | 2 | 20 | -31 | -7 | 76* | -10
CC1(C(=O)N2Cc3ccccc3C2)CCN1C(=O)C1(c2ccc(Cl)cc2)CC1 (stereo unspecified) | 2 | 12 | 11 | -6 | -19 | -3
OC(CNCCNc1ncccc1C(F)(F)F)COc1ccc(F)cc1 (stereo unspecified) | 4 | 8 | -14 | -12 | 19 | 40*
O=C(Nc1ccccc1C(=O)Nc1nnc(C(F)(F)F)s1)c1ccccc1 | 9 | -10 | -12 | 26* | 18 | 8
CCC(C(=O)Nc1cccc(S(=O)(=O)N(C)c2ccccc2)c1)c1ccccc1 (stereo unspecified) | 1 | -11 | -6 | -3 | 5 | -3
SMILES | M1 ag parental | M1 PAM parental | M1 PAM | CHO-K1 Ca antag | M1 antag | M1 ag
Cc1cc([N+](=O)[O-])ccc1NC(=O)C(C)[n+]1ccccc1 (stereo unspecified) | 0 | 5 | -27 | 3 | 27* | -12
O=C(NC(=O)N1CCN(C(c2ccccc2)c2ccccc2)CC1)c1ccccc1 | 1 | 12 | -22 | -11 | 66* | -5
N#CCCN(C(=O)COC(=O)c1ccc(CNS(=O)(=O)c2ccc(F)c(Cl)c2)cc1)c1ccc(F)cc1 | 6 | 11 | -27 | 1 | 79* | -13
CC1(c2ccc([N+](=O)[O-])cc2)NC(=O)N(CC(=O)c2ccc3c(c2)OCO3)C1=O (stereo unspecified) | 30* | -15 | 1 | 7 | -1 | 37*
CCOc1ccc(NC(=O)CSc2nc3ccccc3c(=O)n2CCCC(=O)NCCCN2CCCC2=O)cc1 | 2 | 21 | -1 | -22 | 1 | -8
CC(NCc1ccc(S(N)(=O)=O)cc1)C(=O)NCc1ccccc1 (stereo unspecified) | 0 | 7 | 10 | -8 | -10 | -8
CC(CCc1ccc(O)cc1)NC(c1ccccc1)c1ccc(Cl)cc1 (stereo unspecified) | 0 | 1 | 1 | -4 | -15 | -10
CCn1c(=O)c(-c2cc(=O)[nH][nH]2)c(O)c2ccccc21 | 0 | 18 | 11 | -14 | -5 | -8
O=C(CN1C(=O)c2cccnc2Oc2ccc(Cl)cc21)NCCCc1ccccc1 | 9 | 15 | -9 | 2 | 30* | 2
COc1ccc(S(=O)(=O)NCCSCc2ccco2)cc1 | 0 | -7 | 4 | 28* | 4 | -3
COc1ccc(OCc2cc(C(=O)N(Cc3nccn3C)C(C)C)no2)c2ccccc12 | 5 | 12 | -6 | -11 | 8 | -4
O=C(CN1CCN(S(=O)(=O)c2cccs2)CC1)NCC1CCCCC1 | 7 | 8 | 4 | -5 | -5 | -3
CC(C)NS(=O)(=O)c1ccc(CCC(=O)N2CCCC2)cc1 | -1 | -16 | 8 | 24* | 1 | -3
Cc1cc2cc(CNC(=O)c3cccc([N+](=O)[O-])c3)ccc2n1C | 0 | 5 | 3 | 15 | -6 | -7
O=C1Nc2ccccc2C(=O)N2[C@H](c3ccc(F)cc3)[C@@H]3C(=O)N(Cc4ccccc4)C(=O)[C@@H]3[C@H]12 | 1 | -21 | 8 | 17 | 16 | 36*
COc1ccc(N2CC(C(=O)NCc3nnnn3-c3ccc(C)c(C)c3)CC2=O)cc1 (stereo unspecified) | 0 | 22 | 10 | -5 | -3 | -1
CCCCN(C(=O)c1nn(C)c(=O)c2ccccc12)c1c(N)n(CC(C)C)c(=O)[nH]c1=O | 1 | 11 | 10 | -21 | -11 | -3
CCCCNS(=O)(=O)NC(=O)C1=C(N2CCCC2)COC1=O | -1 | -21 | -13 | 27* | 26 | -7
O=C(/C=C1\NC2(CCCC2)Cc2ccccc21)C(=O)N/N=C/c1ccccc1O | 0 | 8 | 8 | 1 | -11 | -4
